Results on 32 compounds are retold here after PubChem BioAssay (Tox21).

A short description of experiment [1]: A CellTox Green Cytotoxicity Assay to monitor cytotoxicity in HepG2 cells - 8 hour (AID 1224890). Note: nearly all actives have a fitted effect of over 45% in size. The essentials:
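Read-out is fluorescence of a cyanine dye excluded from live cells that stains DNA of dead HepG2 cells, with signal proportional to cytotoxicity. Plates were read at 0, 8, 16, 24, 32 and 40 h after compound addition.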

The nature of experiment [2]: qHTS assay to identify small molecule HDAC inhibitors - cell viability counter screen (AID 1259365). Note: series mostly up to about 92 µM; nearly all actives have a fitted effect of over 50% in size. The essentials: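 Wild-type HCT-116 cells, 1,500/well, cultured overnight, then compound-treated 2 h at 37 C. Viability measured as ATP luminescence with CellTiter-Glo after 30 min at room temperature.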
On the technique in general: qHTS replaces the single test concentration by a dilution series.

Experiment [3] in a line: qHTS assay to identify small molecule agonists of the sonic hedgehog signaling (Shh) pathway - cell viability counter screen (AID 1259366). Note: nearly all actives have a fitted effect of over 50% in size. Note: potency is the fitted concentration of half-maximal effect. The essentials: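 NIH/3T3-derived Gli1-Luc reporter cells, 2,000 per well, received compound after 4 h and were treated about 23 h at 37C. Viability measured in the same wells by CellTiter-Fluor fluorescence after 1 h.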
The nature of experiment [4]: qHTS assay to identify small molecule antagonists of the sonic hedgehog signaling (Shh) pathway - cell viability counter screen (AID 1259367). Note: nearly all actives have a fitted effect of over 55% in size. The essentials: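 After a 4 hr settling period, 3T3 Gli1-Luc cells were treated with DMSO-dissolved chemicals and conditioned medium, kept 24 hr at 37C in 5% CO2, and assayed for viability by CellTiter-Fluor fluorescence following 1 hr reagent incubation.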

In experiment [5] the target is Estrogen receptor (Homo sapiens) (UniProt P03372). As to the kind of experiment: qHTS assay to identify small molecule antagonists of the estrogen receptor alpha (ER-alpha) signaling pathway using the BG1 cell line in the presence of 0.1 nM 17-beta-estradiol (AID 1259244). Note: nearly all actives have a fitted effect of over 50% in size. Note: potency is the fitted concentration of half-maximal effect. The method in brief:
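Cells: VM7Luc4E2, endogenous ER-alpha, 4x ERE-luc stable. Pre-culture 5 d, phenol red-free, charcoal-stripped FBS. Plated 24 h, compound + E2 0.1 nM final, 22 h 37C/5% CO2. Readout ONE-Glo luminescence.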

The nature of experiment [6]: qHTS assay to identify small molecule HDAC inhibitors (AID 1259364). Note: top concentration of the series differs between compounds; nearly all actives have a fitted effect of over 45% in size. The method in brief: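 Luminescence from a cell-permeant luminogenic class I/II HDAC substrate reports endogenous deacetylase activity in intact HCT-116 cells treated with compounds for 2 h.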
A short description of experiment [7]: qHTS assay to identify small molecule antagonists of the androgen receptor (AR) signaling pathway using the MDA cell line in the presence of 0.5 nM R1881 - cell viability counter screen (AID 1259242). Note: nearly all actives have a fitted effect of over 45% in size. The method in brief: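 Counter screen for cytotoxicity run in the same wells as the AR antagonist reporter screen: MDA-kb2 cells were treated 16 hr with test compounds and 0.5 nM R1881, then live-cell protease activity was measured by fluorescence.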

Experiment [8] can be described thus: qHTS assay to identify small molecule phospholipidosis (PLD) inducers (AID 1259344; active = well fitted curve in the direction sought with a large enough effect; an effect the other way counts as inactive or inconclusive). The method in brief:
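HepG2 cells grown on collagen I take up LipidTOX Red while exposed to compound for 24 h; after fixation they are imaged at 20x and pit metrics are extracted.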

Experiment [9] in a line: qHTS assay to identify small molecule antagonists of the estrogen receptor alpha (ER-alpha) signaling pathway using the BG1 cell line in the presence of 0.1 nM 17-beta-estradiol - cell viability counter screen (AID 1259241). Note: nearly all actives have a fitted effect of over 40% in size. The essentials: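 VM7Luc4E2 cells (endogenous full-length ER-alpha, 4xERE-luciferase), cultured 5 days in charcoal-stripped serum, exposed to compounds with 0.1 nM 17beta-estradiol (final) for 22 hr at 37C. Viability read in same wells as live-cell protease fluorescence after 30 min.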

Experiment [10] has as its target Androgen receptor (Homo sapiens) (UniProt P10275). As to the kind of experiment: qHTS assay to identify small molecule antagonists of the androgen receptor (AR) signaling pathway using the MDA cell line in the presence of 0.5 nM R1881 (AID 1259243). Note: nearly all actives have a fitted effect of over 50% in size. The essentials: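 Luciferase luminescence is the read-out: compounds are tested for suppressing 0.5 nM R1881-driven MMTV reporter activity in MDA-kb2 cells after 16 hr at 37C.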

Values without a mark were called inactive. Results filed as inconclusive are left out. Activity calls are given as the source filed them. Unless noted, calls come from the whole dose curve; as a rule, active = well fitted curve in the direction sought with a large enough effect in the repeat runs; inconclusive = weak or mixed curves; inactive = no such curve, though single readings can be large; an effect the other way counts as inactive or inconclusive.
% is set by controls: 0 for no effect and ±100 for the full control effect.

Sequence of Estrogen receptor (Homo sapiens) (P03372 whole entry, looked up): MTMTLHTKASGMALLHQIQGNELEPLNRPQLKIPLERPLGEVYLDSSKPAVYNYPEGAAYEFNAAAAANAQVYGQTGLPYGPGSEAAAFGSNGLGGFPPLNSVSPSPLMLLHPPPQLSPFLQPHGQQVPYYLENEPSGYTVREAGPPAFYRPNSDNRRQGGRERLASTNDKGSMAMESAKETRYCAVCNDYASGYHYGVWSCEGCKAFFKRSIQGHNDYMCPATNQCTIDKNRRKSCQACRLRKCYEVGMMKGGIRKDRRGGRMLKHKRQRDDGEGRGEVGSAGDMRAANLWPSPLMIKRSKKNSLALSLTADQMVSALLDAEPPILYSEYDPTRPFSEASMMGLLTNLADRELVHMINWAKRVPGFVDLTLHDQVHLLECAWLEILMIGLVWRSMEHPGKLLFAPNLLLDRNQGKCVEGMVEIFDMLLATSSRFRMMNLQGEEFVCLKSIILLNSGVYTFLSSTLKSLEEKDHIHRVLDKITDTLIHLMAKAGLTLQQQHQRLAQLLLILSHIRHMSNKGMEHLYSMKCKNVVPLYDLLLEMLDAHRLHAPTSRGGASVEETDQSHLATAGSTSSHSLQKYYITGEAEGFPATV
Sequence of Androgen receptor (Homo sapiens) (P10275 whole entry, looked up): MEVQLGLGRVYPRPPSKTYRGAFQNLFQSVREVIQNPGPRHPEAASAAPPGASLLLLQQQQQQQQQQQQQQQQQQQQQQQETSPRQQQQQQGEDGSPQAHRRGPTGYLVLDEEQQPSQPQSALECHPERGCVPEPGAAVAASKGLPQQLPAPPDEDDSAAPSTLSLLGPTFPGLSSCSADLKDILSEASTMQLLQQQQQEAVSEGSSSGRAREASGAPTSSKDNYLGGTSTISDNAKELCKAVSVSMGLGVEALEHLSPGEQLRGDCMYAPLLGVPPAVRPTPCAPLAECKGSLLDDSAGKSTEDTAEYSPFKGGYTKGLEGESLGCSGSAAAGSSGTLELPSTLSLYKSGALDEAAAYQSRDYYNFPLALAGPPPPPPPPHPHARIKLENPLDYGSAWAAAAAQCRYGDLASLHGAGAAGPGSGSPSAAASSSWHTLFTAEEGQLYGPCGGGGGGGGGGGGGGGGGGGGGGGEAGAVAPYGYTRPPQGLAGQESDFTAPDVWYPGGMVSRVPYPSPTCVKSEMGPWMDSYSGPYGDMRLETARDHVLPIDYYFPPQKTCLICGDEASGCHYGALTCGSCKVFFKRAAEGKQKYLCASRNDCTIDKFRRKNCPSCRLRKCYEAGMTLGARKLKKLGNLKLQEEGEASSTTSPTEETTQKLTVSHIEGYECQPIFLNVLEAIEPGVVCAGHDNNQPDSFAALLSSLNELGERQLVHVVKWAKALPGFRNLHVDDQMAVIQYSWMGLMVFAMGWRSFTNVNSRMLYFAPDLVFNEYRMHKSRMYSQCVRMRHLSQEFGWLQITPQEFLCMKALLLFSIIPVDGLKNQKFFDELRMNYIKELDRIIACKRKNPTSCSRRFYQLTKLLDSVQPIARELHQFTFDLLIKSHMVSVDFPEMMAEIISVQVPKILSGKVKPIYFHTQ

`O=C(CS)OCCOC(=O)CS`: the Potency entry in [1], in experiment [2], in experiment [3] and in [4] was “inactive” throughout.
With `CNCCCC1c2ccccc2C=Cc2ccccc21`, the Potency result in experiment [1], in [5], in experiment [6] and in experiment [2] was “inactive” each time.
Turning to `CC[C@H](NC(=O)c1cc(F)ccc1NS(=O)(=O)c1cccc2cccnc12)c1ccccc1`, the Potency result in experiment [1], in experiment [7], in experiment [6], in [2] and in experiment [3] was “inactive” each time.
Turning to `Cc1nc2ccccn2c(=O)c1CCN1CCC(C(=O)c2ccc(F)cc2)CC1`, the Potency entry in [1], in [7], in experiment [6], in experiment [2], in experiment [3] and in [4] was “inactive” in each case. Also, the compound was classed as inactive in [8].
As to `CNC(=O)N(c1ccccc1)c1ccccc1`, the Potency entry in experiment [1], in experiment [5], in [2], in experiment [3] and in [4] was “inactive” throughout.
Consider `OCCSc1ccccc1`, for which the Potency result in experiment [1], in experiment [7], in experiment [5], in experiment [6], in experiment [2] and in experiment [3] was “inactive” in each case. The Potency result in experiment [4] is “inactive”.
On to `[O]=[Bi]`, for which the cytotoxicity increase in experiment [1] was 2.13% [at 6.97 µM]. Moreover, the viability change, negative = cytotoxic in [7] is 1.95% [at 8.39 µM]; in [3], 11.3% [at 8.39 µM]; in experiment [4], -5.4% [at 8.39 µM]. Moreover, in experiment [6], the activity change, negative = inhibition is 9.82% [at 8.39 µM].
Regarding `Nc1nccs1`, the Potency result in [1], in experiment [7], in experiment [6], in [2], in experiment [3] and in [4] was “inactive” throughout. Besides, the compound was called inactive in [8].
As for `O=C(Nc1ccc([N+](=O)[O-])cc1)Nc1ccc([N+](=O)[O-])cc1`, the Potency result in [1], in experiment [7], in [2] and in [4] was “inactive” each time. In addition, the result in experiment [8] was inactive.
Regarding `CCCCCCCC/C=C\CCCCCCCC(=O)OC(CO)CO`, the Potency result in [1], in [7], in experiment [6], in [2], in [3] and in experiment [4] was “inactive” throughout.
On to `Cc1occc1C(=O)Nc1ccc(C(=O)N2CCC(F)(F)/C(=C\C(=O)N3CCC(N4CCCCC4)CC3)c3ccccc32)cc1`, for which the Potency entry in experiment [1], in experiment [7], in experiment [6] and in experiment [2] was “inactive” in each case.
Regarding `c1cc[c]([Bi]([c]2ccccc2)[c]2ccccc2)cc1`, the Potency entry in experiment [1], in experiment [5], in experiment [6] and in experiment [2] was “inactive” in each case.
Regarding `CCOCCn1c(C2CCN(CCc3ccc(C(C)(C)C(=O)O)cc3)CC2)nc2ccccc21`, the Potency entry in experiment [9], in experiment [7], in experiment [10], in [5], in [6] and in experiment [2] was “inactive” each time. Further, the Potency entry in experiment [3] and in [4] was “inactive” throughout.
On to `CCN(Cc1cccc(S(=O)(=O)O)c1)c1ccc(C(=C2C=CC(=[N+](CC)Cc3cccc(S(=O)(=O)[O-])c3)C=C2)c2ccccc2)cc1`, for which the Potency entry in experiment [1], in [7], in experiment [5], in [2] and in [3] was “inactive” in each case.
As for `CC(=O)N(c1onc(C)c1C)S(=O)(=O)c1ccc(N)cc1`, the Potency result in experiment [1], in [7], in experiment [5], in [6], in experiment [2] and in [3] was “inactive” throughout. In [4], the Potency result is “inactive”.
As for `CCC(C)(C)C1CCC(O)CC1` (stereo unspecified), the Potency result in [1], in experiment [7], in [5], in [2], in experiment [3] and in experiment [4] was “inactive” each time.
For `CCc1cccc(N(C)C(N)=Nc2cccc3ccccc23)c1`, the Potency result in experiment [1], in [7], in experiment [2], in experiment [3] and in experiment [4] was “inactive” throughout. The result in [8] was inactive.
On to `CO[C@@]12[C@H](COC(N)=O)C3=C(C(=O)C(C)=C(N)C3=O)N1C[C@@H]1N[C@@H]12`, for which the Potency entry in experiment [1], in experiment [7], in experiment [6] and in [2] was “inactive” each time. Moreover, the outcome in experiment [8] was inactive.
In the case of `CO[C@H]1O[C@H](CO)[C@@H](O)[C@H](O)[C@H]1O`, the Potency result in [1], in [7], in [6], in experiment [2], in [3] and in experiment [4] was “inactive” each time.
Turning to `C=C(C)C(=O)OCCOC(=O)CC(C)=O`, the Potency entry in experiment [1], in experiment [7], in experiment [6], in [2], in [3] and in [4] was “inactive” in each case.
Turning to `NC(=O)N(O)[C@@H]1C=C[C@H](Oc2cccc(Oc3ccc(F)cc3)c2)C1`, the Potency result in [7], in [6], in experiment [2], in experiment [3] and in experiment [4] was “inactive” each time.
Turning to `Cc1nccn1-c1ccc(Sc2cccc(C3(C(N)=O)CCOCC3)c2)cc1`, the Potency entry in experiment [1], in experiment [2], in experiment [3] and in experiment [4] was “inactive” in each case. The Potency in [5] is 3.06 µM (active).
With `Nc1ccc(S(=O)(=O)O)cc1`, the Potency result in experiment [1], in experiment [7], in [5], in experiment [6], in experiment [2] and in [3] was “inactive” in each case. Also, the Potency result in experiment [4] was “inactive”.
`COc1cc2ncnc(Nc3ccc(F)c(Cl)c3)c2cc1OCCCN1CCOCC1`: the Potency entry in [7] and in [6] was “inactive” in each case. The outcome in experiment [8] was inactive. In addition, in [3], the Potency was 15 µM (active).
Regarding `NCC1CCCC(CN)C1` (stereo unspecified), the Potency result in experiment [1], in [7], in [6], in experiment [2], in experiment [3] and in experiment [4] was “inactive” each time.
Turning to `O=C1NCCN1`, the Potency result in experiment [1], in experiment [7], in experiment [5], in experiment [6], in experiment [3] and in experiment [4] was “inactive” each time.
As for `O=C(O)c1cccc(O)c1`, the Potency entry in experiment [1], in [7], in [5], in [6], in [2] and in experiment [3] was “inactive” in each case. Further, the Potency entry in experiment [4] was “inactive”.
Consider `COCCOC`, for which the Potency result in [1], in [7], in [6], in experiment [2], in experiment [3] and in [4] was “inactive” throughout.
With `CCOC(=N)CC(=O)OCC`, the Potency entry in experiment [1], in [7], in experiment [5], in experiment [2], in experiment [3] and in [4] was “inactive” in each case.
As for `CN1CCN(CCCN2c3ccccc3Sc3ccc(S(=O)(=O)N(C)C)cc32)CC1`, the Potency result in [9] and in [6] was “inactive” in each case. For the same compound, the call in experiment [8] was inactive. In addition, the Potency in [3] was 11.9 µM (active).
On to `CCCCC(=O)O[C@]1(C(=O)CO)[C@@H](C)C[C@H]2[C@@H]3CCC4=CC(=O)C=C[C@]4(C)[C@@]3(F)[C@@H](O)C[C@@]21C`, for which the Potency result in [1], in experiment [7], in experiment [5], in experiment [6], in experiment [2] and in experiment [3] was “inactive” each time.
Take `NC(=O)Nc1ccc(Cl)cc1`: the Potency result in experiment [9], in experiment [7], in [5], in experiment [6], in experiment [2] and in experiment [3] was “inactive” in each case. In addition, the Potency entry in [4] is “inactive”.
